Records with an inconclusive call do not appear. Calls of active or inactive are those of the source. Unless noted, calls follow the shape of the dose curve; as a rule, active = well fitted curve in the direction sought with a large enough effect in the repeat runs; inconclusive = weak or mixed curves; inactive = no such curve, though single readings can be large; an effect the other way counts as inactive or inconclusive.
How the values were obtained:
[1] = qHTS assay to identify small molecule antagonists of the constitutive androstane receptor (CAR) signaling pathway - cell viability counter screen (AID 1224837); also: nearly all actives have a fitted effect of over 45% in size
Summary of the method: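 Read-out: CellTiter-Fluor fluorescence after 23 hr at 37 C/5% CO2. Cells: HepG2 double-stable for hCAR and CYP2B6-2.2kb. Compounds tested at 15 concentrations in the presence of CITCO, final concentration 50 nM.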

[2] = qHTS assay to identify small molecule antagonists of the estrogen related receptor signaling pathway with the pleiotropic PPARgamma coactivator (PGC) from Tox21 10K library - cell viability counter screen (AID 1224840; active = well fitted cell-killing curve with a large enough effect in the repeat runs, not every such curve was filed as active; also: nearly all actives have a fitted effect of over 40% in size)
Summary of the method: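 Fluorescence read-out of CellTiter-Fluor viability reagent, added after cells had been exposed to compound in DMSO for 17.5 h at 37 C; 30 min development at 37 C/5% CO2. Cells: PGC/ERR line, 2,000/well.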

[3] = qHTS assay to identify small molecule antagonists of the estrogen related receptor signaling pathway with the pleiotropic PPARgamma coactivator (PGC) from Tox21 10K library (AID 1224841; call rule not given here; also: actives are mostly falling curves and most rising ones were filed inactive; nearly all actives have a fitted effect of over 50% in size)
Summary of the method: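 Luminescence read-out (One-Glo luciferase reagent, 30 min at room temperature) from PGC/ERR cells exposed to DMSO-dissolved test compounds for 18 h at 37 C; cells, 2,000 per well, had been preincubated 6 h before compound transfer.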

[4] = qHTS assay to identify small molecule agonists of the estrogen related receptor signaling pathway with the pleiotropic PPARgamma coactivator (PGC) from Tox21 10K library (AID 1224842); also: nearly all actives have a fitted effect of over 15% in size
Summary of the method: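 PGC/ERR reporter cell line, 2,000 cells per well, incubated 6 h at 37 C before 23 nL compound in DMSO was added. After 18 h at 37 C, One-Glo luminescence read following 30 min at room temperature.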

[5] = qHTS assay to identify small molecule agonists of the hypoxia (HIF-1) signaling pathway - cell viability counter screen (AID 1224844; calls by dose curve; also: nearly all actives have a fitted effect of over 50% in size)
Summary of the method: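 CellTiter-Glo luminescence read-out, 30 min RT, taken in the same wells as the beta-lactamase HRE reporter assay; HRE-bla ME-180 cells, 0.5% dialyzed FBS, 17 hr compound treatment at 37C, 5% CO2.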

[6] = qHTS assay to identify small molecule agonists of H2AX (AID 1224845; active = well fitted activation curve with a large enough effect in the signal ratio in the repeat runs, not every such curve was filed as active; the % refers to the signal ratio)
Summary of the method: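 Wild-type CHO-K1 cells, plated overnight, exposed 3hr at 37C to 15 concentrations (0.76% DMSO final). Lysed, then HTRF anti-pH2AX (S139) cryptate and anti-H2AX-d2 antibodies, 24 hr room temperature; 665/620 nm emission read.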

[7] = qHTS assay to identify small molecule agonists of the hypoxia (HIF-1) signaling pathway (AID 1224846; active = well fitted activation curve with a large enough effect in the signal ratio in the repeat runs, not every such curve was filed as active; the % refers to the signal ratio)
Summary of the method: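 Beta-lactamase FRET read-out (CCF4-AM substrate) from ME-180 cells carrying an HRE-driven bla reporter, after 17 hrs compound exposure at 37C/5% CO2. Cells were seeded at 2,000 per well in 0.5% dialyzed FBS medium and preincubated 5 hrs.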

[8] = qHTS assay to identify small molecule agonists of H2AX - cell viability counter screen (AID 1224847; calls by dose curve; also: top concentration of the series differs between compounds; nearly all actives have a fitted effect of over 30% in size)
Summary of the method: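 Viability of CHO-K1 (wild type) cells after 3 hr compound exposure was measured by CellTiter-Glo luminescence.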

[9] = qHTS assay to identify small molecule antagonists of the estrogen related receptor (ERR) signaling pathway from Tox21 library (AID 1224848); also: nearly all actives have a fitted effect of over 50% in size
Summary of the method: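 Quantitative high-throughput format: ERR reporter cells (2,000/well) pre-incubated 6 h, treated 18 h at 37 C with compounds in DMSO alongside positive and negative controls, then read by ONE-Glo luminescence.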

[10] = qHTS assay to identify small molecule agonists of the estrogen related receptor (ERR) signaling pathway from Tox21 library (AID 1224849; calls by dose curve; also: nearly all actives have a fitted effect of over 15% in size); settings: ERR reporter cell line, ONE-Glo luciferase, 18 h; at 92.4 µM (top of the series) unless noted
Summary of the method: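 Luminescence readout (ONE-Glo, 30 min RT) after 18 h compound exposure at 37 C of NTP-supplied ERR reporter cells; cells were plated 6 h before compound addition by pin tool.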

[11] = qHTS RealTime-Glo MT Cell Viability Assay in HepG2 cells - 24 hour (AID 1224867); also: nearly all actives have a fitted effect of over 50% in size
Summary of the method: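 Real-time, nonlytic viability: 600 HepG2 cells/well mixed with NanoLuc enzyme plus prosubstrate; 5 h settle, compound (DMSO) added by pintool; luminescence monitored over 40 h at 37 C.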

[12] = qHTS RealTime-Glo MT Cell Viability Assay in HEK293 cells - 32 hour (AID 1224868)
Summary of the method: (§1)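 Cells + reagent dispensed (600 cells/well, HEK293) → 5 h at 37 C/5% CO2 → 23 nL compound in DMSO pinned → 40 h at 37 C → luminescence read at 0, 8, 16, 24, 32, 40 h.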

[13] = A CellTox Green Cytotoxicity Assay to monitor cytotoxicity in HEK293 cells - 0 hour (AID 1224869); also: nearly all actives have a fitted effect of over 50% in size
Summary of the method: (§2)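 Read-out: fluorescence of a cell-impermeant cyanine dye staining DNA of dead cells, proportional to cytotoxicity. HEK293, 600 cells/well with reagent, compound (23 nL DMSO) added after 5 h; reads at 0, 8, 16, 24, 32, 40 h.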

[14] = qHTS RealTime-Glo MT Cell Viability Assay in HepG2 cells - 40 hour (AID 1224870); also: nearly all actives have a fitted effect of over 50% in size
Summary of the method: (§3)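 HepG2 cells (600/well) mixed with RealTime-Glo MT reagent, settled 5 h at 37 C/5% CO2 before compound addition. Nonlytic NanoLuc luminescence from viable-cell prosubstrate reduction read repeatedly during 40 h treatment at 37 C.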

[15] = A CellTox Green Cytotoxicity Assay to monitor cytotoxicity in HEK293 cells - 40 hour (AID 1224871); also: nearly all actives have a fitted effect of over 45% in size; also: potency is read from the fitted curve at half-maximal effect
Summary of the method: as §2

[16] = qHTS RealTime-Glo MT Cell Viability Assay in HEK293 cells - 16 hour (AID 1224872)
Summary of the method: as §1

[17] = qHTS RealTime-Glo MT Cell Viability Assay in HepG2 cells - 8 hour (AID 1224873); also: nearly all actives have a fitted effect of over 55% in size
Summary of the method: as §3

[18] = target: Nuclear receptor subfamily 1 group I member 3 (Homo sapiens) (UniProt Q14994); test: qHTS assay to identify small molecule agonists of the constitutive androstane receptor (CAR) signaling pathway (AID 1224839);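 also: HepG2 cells stably carrying human CAR and a CYP2B6 luciferase reporter; nearly all actives have a fitted effect of over 15% in size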
Summary of the method: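 Stable hCAR/CYP2B6-2.2kb HepG2 line in DMEM with 10% FBS; compounds (15 concentrations) and 0.75 uM PK11195 final, 24 h at 37 C/5% CO2, then ONE-Glo luminescence after 30 min.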

[19] = target: Thyrotropin receptor (Homo sapiens) (UniProt P16473); test: qHTS assay to identify small molecule agonists of the thyroid stimulating hormone receptor (TSHR) signaling pathway (AID 1224843; calls by dose curve; also: nearly all actives have a fitted effect of over 45% in size)
Summary of the method: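 Agonist-mode screen: TSHR HEK293 cells received test chemicals for half an hour at room temperature, then HTRF cAMP detection reagents for one hour prior to fluorescence measurement. Each chemical ran as a 15-concentration series, triplicated.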
% is scaled to controls: 0 for no effect and ±100 for the full control effect.

Chain of Thyrotropin receptor (Homo sapiens) (P16473 whole entry, looked up): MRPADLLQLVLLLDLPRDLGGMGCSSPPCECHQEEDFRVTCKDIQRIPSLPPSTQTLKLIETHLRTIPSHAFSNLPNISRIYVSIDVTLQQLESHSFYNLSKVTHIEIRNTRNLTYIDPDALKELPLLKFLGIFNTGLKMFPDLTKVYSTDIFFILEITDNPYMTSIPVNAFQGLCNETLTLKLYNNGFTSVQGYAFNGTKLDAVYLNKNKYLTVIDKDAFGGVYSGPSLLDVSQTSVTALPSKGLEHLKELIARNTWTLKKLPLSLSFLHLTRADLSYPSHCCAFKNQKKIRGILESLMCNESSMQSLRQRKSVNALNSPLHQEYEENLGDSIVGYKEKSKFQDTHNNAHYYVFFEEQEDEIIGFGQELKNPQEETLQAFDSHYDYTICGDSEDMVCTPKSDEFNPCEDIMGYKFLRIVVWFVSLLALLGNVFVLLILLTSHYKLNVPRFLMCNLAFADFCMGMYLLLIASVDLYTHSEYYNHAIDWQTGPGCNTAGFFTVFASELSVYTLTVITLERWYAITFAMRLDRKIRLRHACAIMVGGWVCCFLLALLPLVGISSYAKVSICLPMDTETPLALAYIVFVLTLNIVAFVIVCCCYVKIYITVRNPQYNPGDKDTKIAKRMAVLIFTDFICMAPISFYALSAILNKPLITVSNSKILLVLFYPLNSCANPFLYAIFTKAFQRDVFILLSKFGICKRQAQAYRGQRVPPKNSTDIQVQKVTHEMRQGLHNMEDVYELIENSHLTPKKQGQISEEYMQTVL
Chain of Nuclear receptor subfamily 1 group I member 3 (Homo sapiens) (Q14994 whole entry, looked up): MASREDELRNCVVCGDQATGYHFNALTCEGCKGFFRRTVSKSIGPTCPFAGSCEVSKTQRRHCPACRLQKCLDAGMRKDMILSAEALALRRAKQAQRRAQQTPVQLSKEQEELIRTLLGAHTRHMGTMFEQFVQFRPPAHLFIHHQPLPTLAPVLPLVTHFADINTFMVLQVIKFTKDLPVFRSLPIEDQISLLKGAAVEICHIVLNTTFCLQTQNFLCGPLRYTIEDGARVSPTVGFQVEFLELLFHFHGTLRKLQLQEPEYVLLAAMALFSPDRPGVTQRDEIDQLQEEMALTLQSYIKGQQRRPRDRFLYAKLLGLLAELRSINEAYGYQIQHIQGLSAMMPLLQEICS

Cc1cc(CC(=O)O)c(C)n1-c1ccc(Cl)cc1
inactive: Potency [1] | Potency [2] | Potency [3] | Potency [4] | Potency [5] | Potency [6] | outcome [7] | Potency [8] | Potency [9] | activity change, positive = activation [10] -14.3% [at 42.5 µM] | Potency [11] | Potency [12] | Potency [13] | Potency [14] | Potency [15] | Potency [16] | Potency [17]

CC1(C)CCC(C)(C)c2cc(NC(=O)c3ccc(C(=O)O)cc3)ccc21
inactive: Potency [1] | Potency [18] | Potency [2] | Potency [19] | outcome [7] | Potency [11] | Potency [13] | Potency [14] | Potency [15] | Potency [17]

O=C(NN1CCCC1)NS(=O)(=O)c1ccc(Cl)cc1
inactive: Potency [1] | Potency [18] | Potency [3] | Potency [4] | Potency [19] | Potency [5] | outcome [7] | Potency [9] | activity change, positive = activation [10] 5.66% [at 42.5 µM] | Potency [11] | Potency [12] | Potency [13] | Potency [14] | Potency [15] | Potency [16] | Potency [17]

N#CCc1cccc(C(F)(F)F)c1
inactive: Potency [1] | Potency [2] | Potency [19] | Potency [5] | Potency [6] | outcome [7] | Potency [8] | Potency [11] | Potency [12] | Potency [13] | Potency [14] | Potency [15] | Potency [16] | Potency [17]

COc1cc(C(C)(C)C)c(O)c(C(C)(C)C)c1
inactive: Potency [1] | Potency [2] | Potency [3] | Potency [4] | Potency [5] | outcome [7] | Potency [9] | activity change, positive = activation [10] -4.21% | Potency [11] | Potency [12] | Potency [13] | Potency [14] | Potency [16] | Potency [17]
active: Potency [15] 43.6 µM

CCCCCCCCCC(=O)OCC
inactive: Potency [1] | Potency [18] | Potency [2] | Potency [19] | Potency [5] | Potency [6] | outcome [7] | Potency [8] | Potency [11] | Potency [12] | Potency [13] | Potency [14] | Potency [15] | Potency [16] | Potency [17]

O=c1[nH]cnc2ccccc12
inactive: Potency [1] | Potency [2] | Potency [19] | Potency [5] | Potency [6] | outcome [7] | Potency [8] | Potency [11] | Potency [12] | Potency [13] | Potency [14] | Potency [15] | Potency [16] | Potency [17]

C1CCC2OC2C1 (stereo unspecified)
inactive: Potency [1] | Potency [2] | Potency [19] | Potency [5] | Potency [6] | outcome [7] | Potency [11] | Potency [12] | Potency [13] | Potency [14] | Potency [15] | Potency [16] | Potency [17]

O=C(CCN1CCN2CCCC2C1)N1c2ccccc2Sc2ccc(Cl)cc21 (stereo unspecified)
inactive: activity change, negative = cytotoxicity [1] -18.2% [at 19 µM] | viability change, negative = cytotoxic [2] -1.3% [at 19 µM] | activity, negative = inhibition [3] -25.1% [at 19 µM] | activation [4] -6.92% [at 19 µM] | activation [19] -2.43% [at 19 µM] | activity change, negative = cytotoxicity [5] 1.19% [at 15.8 µM] | activation (H2AX phosphorylation) [6] -2.77% [at 31.6 µM] | activation [7] -0.917% [at 15.8 µM] | activity, negative = inhibition [9] -23.7% [at 19 µM] | activity change, positive = activation [10] -13.2% [at 19 µM] | activity change, negative = cytotoxicity [11] -4.92% [at 15.8 µM] | activity change, negative = cytotoxic [12] -23% [at 15.8 µM] | cytotoxicity [13] -5.19% [at 15.8 µM] | activity change, negative = cytotoxic [14] -2.23% [at 15.8 µM] | cytotoxicity increase [15] 2.75% [at 15.8 µM] | activity change, negative = cytotoxicity [16] -13.3% [at 15.8 µM] | viability change, negative = cytotoxic [17] -2.56% [at 15.8 µM]

— PubChem BioAssay (Tox21)
